# The whole screen tested about 48,000 compounds, of which about 13,000 (27%) showed an effect of 50% or more. The list shows a part of the results.
# Tested on: Wolbachia pipientis
# Experiment: Anti-Wolbachia Cell-Based Screen
# Type: functional
# Design: scale not given: in the data most compounds retested in dose-response had high values
# Settings: 5 µM
row,Structure (SMILES),Percent Effect [%]
1,Cc1cccc(C(C(=O)NCCn2cccc2)N(C)C)c1 (stereo not drawn),-2.901
2,CCN(CC)S(=O)(=O)N1CCCC(c2cccc(C(=O)O)c2)C1 (stereo not drawn),14.6
3,CN(CC(=O)N1CCc2[nH]c3ccccc3c2C1)CC1OCCO1,105.4
4,Cc1ccc(CN2CC[C@H]3[C@H](CC(Cn4cccn4)N3C)C2)s1.O=C(O)C(F)(F)F.O=C(O)C(F)(F)F.O=C(O)C(F)(F)F (stereo partly drawn),96
5,CCN(CC)C(=O)c1cc(-c2cccc(Cl)c2)no1,-14.84
6,CCOCCn1nc(C)cc1C(=O)N1CC[C@](C)(O)[C@H](C)C1,-22.18
7,CC1CN(C)CCN1C(=O)c1cnn(-c2ccc(Cl)cc2)c1 (stereo not drawn),3.844
8,O=C1CSc2ccccc2N1CC(=O)N1CCCCC1c1nccs1 (stereo not drawn),2.391
9,Cc1ccc2c(c1)c(CNC(=O)C1CCN(C(C)C)CC1)nn2C,-24.27
10,CN(C)c1ccc(-c2ccnc3c2ccn3C)nn1,-43.13
11,CC(=O)N1CCCC2(CN(Cc3ccc(F)cc3)CCO2)C1.O=C(O)C(F)(F)F (stereo not drawn),-7.517
12,COCCNC(=O)C1CN(Cc2nccs2)Cc2ccnn2C1.O=C(O)C(F)(F)F.O=C(O)C(F)(F)F (stereo not drawn),-2.959
13,CCN(Cc1cccc2c1OCO2)C(=O)NCCOC,78.96
14,CCOCC1CN(Cc2cc(C)on2)Cc2cn(C)nc21 (stereo not drawn),-1.224
15,COCCS(=O)(=O)Cc1nnnn1-c1ccccc1,8.083
16,O=C(O)C(F)(F)F.O=C1NC2(CCN(c3ncccn3)CC2)CC1c1cccnc1 (stereo not drawn),-4.388
17,CCC(C)N(Cc1ccc(C)cc1)Cc1c[nH]c(C)n1 (stereo not drawn),14.09
18,O=C(O)C(F)(F)F.O=C(O)C(F)(F)F.O=C(c1ccncc1)N1CC2(CCNCC2)c2cc(Cl)ccc21,113.8
19,CCc1ncncc1C(=O)N1CCCN(Cc2ccc(C)cc2)CC1,-0.6521
20,C[C@H]1C[C@H]2CN(C(=O)C3=CCCCC3)CC[C@H]2O1,-8.819
21,Cc1nc(C)n(CC2CN(CCn3cccn3)CCO2)n1 (stereo not drawn),6.801
22,COC(=O)c1ccc(N2CCC(C(O)c3ccccc3)CC2)nn1 (stereo not drawn),-10.77
23,CO[C@@H]1CN(c2ccccc2)S(=O)(=O)[C@@]12CCN(C)C2,121.6
24,CN(CC(=O)N1CC(C)(C)[C@@](C)(O)C1)Cc1ccncc1,-6.458
25,Cc1nc(Nc2nccs2)cc(C2CN(C(C)C)C2)n1,64.11

row,Structure (SMILES),Percent Effect [%]
1,CN(C)Cc1nn(C)c2c1CN(S(=O)(=O)c1ccccc1F)C2,3.844
2,Cc1nnc(CSc2ccc(C(F)(F)F)cn2)o1,-11.49
3,COCCOCC(=O)Nc1ccc(C)cc1Cl,120.1
4,CCOCCNC(=O)Nc1cccc(-c2nccn2C)c1,-19.42
5,CC(C)C(=O)N1CCN(C(=O)CCc2nnc(-c3ccccc3)o2)CC1,-5.371
6,CCN1CCN(C2CCN(Cc3nnc(C4CC4)o3)CC2)C1=O,80.84
7,Cc1cc(C(C)C(=O)N2CCCN(Cc3cscn3)CC2)c(C)o1 (stereo not drawn),-21.53
8,O=C(CCOCC(F)(F)F)N1CCCC(n2ccnc2)C1 (stereo not drawn),105.8
9,Cc1ccsc1CN1CCCC(CNC(=O)c2ccc(N)nc2)C1 (stereo not drawn),1.774
10,COCCN1CC(c2nc(CC3CCN(C)CC3)no2)CCC1=O (stereo not drawn),-7.698
11,CCn1cc(CN2CCN(C(=O)N3CCOCC3)CC2)cn1,3.548
12,Cc1cc(C)n(CC2CCCCN2C(=O)c2cnn(C)c2)n1 (stereo not drawn),-4.108
13,CS(=O)(=O)N1C[C@H]2CNC[C@@]2(C(=O)NCCOc2ccccc2)C1,-7.447
14,CC(C)c1nccn1CCC(=O)N1CCCC1c1cccn1C (stereo not drawn),1.985
15,CCN(Cc1c(F)cccc1F)C(=O)c1ccncc1O,-5.979
16,COCCCN(Cc1ccncc1)c1cc(C)ncn1,0.1133
17,COCCN1CC2(CCCN(c3ncc(Cl)cc3F)C2)CCC1=O (stereo not drawn),2.913
18,CS(=O)(=O)NC[C@H]1OC[C@@H]2CCN(CCc3ccccc3)C[C@@H]21.O=C(O)C(F)(F)F,101.5
19,Cc1occc1C(=O)NCC(=O)N(C)CCCOc1ccccc1,11.74
20,Cc1ccc(N2CCC3(CC2)CNC(=O)CO3)nn1.O=C(O)C(F)(F)F,10.91
21,Cc1nnc(NC(=O)CN(C)C2CCCN(c3cccnn3)C2)s1 (stereo not drawn),131.3
22,Cn1ccnc1CCNS(=O)(=O)c1cccc(Br)c1,11.32
23,CN(C)Cc1ccnc(C2CN(CCc3ccccc3)CCO2)n1 (stereo not drawn),102.6
24,CCN(c1ccc(C(=O)N2CCCC(C)C2)cc1)S(=O)(=O)CC (stereo not drawn),-3.775
25,Cc1nn(-c2ccc(F)cc2)c2[nH]nc(N)c12,1.976

row,Structure (SMILES),Percent Effect [%]
1,O=C(c1nc(N2CCCC2)ncc1Cl)N1CCN(Cc2ccsc2)CC1,11.05
2,CCOCC1CN(C(=O)c2cccc(C)n2)Cc2cnn(C)c21 (stereo not drawn),129.5
3,Cc1ccsc1CCNC(C)C(=O)NC1CCCC1 (stereo not drawn),3.624
4,O=C(c1cncs1)N1CCc2[nH]nc(Nc3ccccc3)c2C1,117.5
5,Cc1nn(C)cc1CN1CCc2c(nc(-c3ccccn3)[nH]c2=O)C1,96.61
6,CSc1ccc(CN(CCO)Cc2nccn2C)cc1,-0.296
7,CCOC(=O)C1CC2(CCCC2)N2CCC(=O)N12 (stereo not drawn),94.86
8,COc1ccc(OC)c(CCNc2ncc(S(N)(=O)=O)s2)c1,-19.79
9,CCNC(=O)CNC(=O)c1ccn(S(=O)(=O)c2ccc(C)cc2)c1,0.9489
10,Cc1nc(C)c(CC(=O)Nc2ncc(C)s2)c(=O)[nH]1,-6.358
11,Cc1noc(C(C)N2CCN(c3ncnc4ccccc34)CC2)n1 (stereo not drawn),-16.31
12,Cc1ccc(S(=O)(=O)NCC(C)(C)N)c(F)c1.Cl,102.6
13,Cn1ncc2c(NC3CCCN(C(=O)C4CC4)C3)nc(C(C)(C)C)nc21 (stereo not drawn),108.6
14,O=C(C1CCCN(Cc2cccc(F)c2)C1)N1CCc2sccc2C1 (stereo not drawn),1.206
15,Cc1ccc2c(c1)C(NC(=O)N(C)C)CC21CCN(C(C)C)CC1.O=C(O)C(F)(F)F (stereo not drawn),100.3
16,Cc1ncc2c(n1)CN(Cc1nc3ccccc3o1)CC2,10.13
17,O=C1NCCCCC1Sc1ccc(F)c(F)c1 (stereo not drawn),87.86
18,COCC1CC2(CCN(C(=O)c3cncc(C)c3)CC2)CO1.O=C(O)C(F)(F)F (stereo not drawn),8.897
19,O=C(O)C(F)(F)F.c1nc2c(c(-c3ccsc3)n1)CCN(Cc1ccoc1)CC2,-2.066
20,CCCn1nc2c(cc1=O)CN(CCS(C)(=O)=O)CC2,0.2637
21,CCCNCc1cn(Cc2ccccc2)nc1-c1cccnc1.Cl,-0.3485
22,COc1ccccc1C1CCN(C(=O)CN2C(=O)OC(C)(C)C2=O)CC1,112.8
23,COc1c(C2CCCN2C(=O)c2ccc(N(C)C)nn2)c(C)nn1C (stereo not drawn),97.2

# — ChEMBL document CHEMBL3988442, “University of Dundee, Small-Polar-MMV Screening Library” (2021)
